Compound activity: PubChem BioAssay, several laboratories
ROMK primary – modulates human ROMK potassium channel activity. P48048. Tet-inducible ROMK, thallium flux fluorescence; actives lie on both sides. B-score at 10 µM. hit rate 2% among 130,000;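 active = signal ratio slope over the read window, or its plate-corrected B-score, at least 3 SD from the plate mean, either direction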;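 also: B-score of the F/F0 ratio slope over 7 to 12 s after thallium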
Target sequence (P48048 whole entry, looked up): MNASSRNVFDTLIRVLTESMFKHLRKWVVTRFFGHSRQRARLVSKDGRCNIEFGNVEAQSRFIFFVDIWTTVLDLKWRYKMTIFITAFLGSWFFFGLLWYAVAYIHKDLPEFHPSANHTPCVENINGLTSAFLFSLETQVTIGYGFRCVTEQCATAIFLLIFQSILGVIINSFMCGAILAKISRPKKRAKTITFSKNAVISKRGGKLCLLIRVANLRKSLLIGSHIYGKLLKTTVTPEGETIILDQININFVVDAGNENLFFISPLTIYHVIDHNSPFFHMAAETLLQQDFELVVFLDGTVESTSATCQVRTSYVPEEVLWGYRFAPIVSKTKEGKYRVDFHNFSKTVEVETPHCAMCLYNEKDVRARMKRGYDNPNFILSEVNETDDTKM
WT yeast gro inh – growth inhibition of WT yeast, mitochondrial fusion screen; mitochondrial fusion phenotypic screen, WT strain; inhibition, % at 10 µM; hit rate 2.1% among 190,000; AID 1362; in the data active = inhibition above about 58%; tested in S. cerevisiae
Cl transport mod – KCC2 (human) Cl- transport modulation; Q9H2X9; KCC2 cells, thallium flux FluoZin-2 fluorescence; B-score of Tl+ flux slope (higher = more flux/activation; lower = inhibition) at 10 µM; hit rate 2.2% among 190,000; AID 1456;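 active = thallium flux slope and its plate-corrected score both differing from the plate sample mean at a set confidence after two filtering rounds, in either direction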;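 also: slope of fluorescence scaled to starting intensity during 10 to 20 s after thallium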
Insulin prom up – MIN6 insulin promoter up-regulation. hit rate 0.3% among 190,000. MIN6 insulin promoter-GFP reporter, high-content imaging; stronger effect = higher value. z-score at 5 µM. AID 1625;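 active = z-score above 3 at 5 µM with at least 500 cells counted in the well; inconclusive = wells under 500 cells, flagged as cytotoxic or low count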
INS promoter inh – TRM-6 insulin promoter activity inhibition | TRM-6 cells (human fetal islet line), insulin promoter-eGFP reporter, imaging; reporter expression induced with tamoxifen | inhibition, % at 2 µM | hit rate 0.9% among 130,000;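 active = inhibition above the mean plus 3 SD, with well images judged a real hit on visual review, cut at about 60% in these data, passing the limit was not always enough; inconclusive = inhibition over the cutoff but images rejected on review; inactive = inhibition not above the cutoff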
L major viab – inhibitors of Leishmania major promastigote growth; hit rate 9% among 200,000; Leishmania major promastigotes, resazurin fluorescence viability; inhibition, % at 10 µM; in the data active = inhibition above about 50%;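 also: promastigotes grown with compound for 44 hours at 28 °C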
Starred values were filed as active, the others as inactive. Sampled rows, rich in hits. Any-hit rate of the full collection: about 12%.

How did CC1CCCN(c2nc3ccccc3nc2C(C#N)C(=O)OC2CCCCC2)C1 (stereo not drawn) do in these assays?
WT yeast gro inh: 46; Cl transport mod: -0.0014; Insulin prom up: 1; INS promoter inh: -23; L major viab: 61*

How did C/C(=N\NC(=O)c1ccc(NS(=O)(=O)c2cccs2)cc1)c1ccc2c(c1)OCO2 do in these assays?
ROMK primary: -0.021; WT yeast gro inh: -1; Cl transport mod: 0.29; Insulin prom up: -0.74; L major viab: 74*

What do the screens show for `COc1ccccc1CNc1ccc([N+](=O)[O-])cc1C`?
ROMK primary: -2.1; WT yeast gro inh: -8; Cl transport mod: -2.4; Insulin prom up: -0.31; INS promoter inh: -14; L major viab: 19

How did Cc1cccc(OC2CCN(Cc3c(C(=O)N4CCCC4)nc4ccccn34)CC2)c1 do in these assays?
ROMK primary: -0.65; WT yeast gro inh: 8; INS promoter inh: 5; L major viab: 99*

How did O=C(COC(=O)C12CC3CC(CC(O)(C3)C1)C2)Nc1ccccc1OC(F)F do in these assays?
WT yeast gro inh: 58*; Cl transport mod: 0.0074; L major viab: 3

Results for Oc1c(C(Nc2cccc(C(F)(F)F)c2)c2cccnc2)ccc2cccnc12 (stereo not drawn) ?
ROMK primary: 0.27; WT yeast gro inh: -5; Cl transport mod: 1.1; Insulin prom up: -0.3; INS promoter inh: 47; L major viab: 100*

How did CC1CCCN(CCC(=O)Nc2ccc(Br)cc2)C1 (stereo not drawn) do in these assays?
WT yeast gro inh: 5; Cl transport mod: -0.56; Insulin prom up: -0.82; INS promoter inh: -292; L major viab: 53*

How did CCN(CC)CCNc1c2c(c(C#N)c3nc4ccccc4n13)CCCC2 do in these assays?
ROMK primary: 0.18; WT yeast gro inh: 55; Cl transport mod: 0.0025; Insulin prom up: -0.86; INS promoter inh: 0; L major viab: 96*

How did Cn1c(SCC(=O)CC(=O)Nc2ccccc2)nnc1-c1ccc(O)cc1 do in these assays?
WT yeast gro inh: -20; Cl transport mod: 0.47; Insulin prom up: 0.36; INS promoter inh: 25; L major viab: -7

How did CCOC(=O)C1=C(c2ccccc2)Nc2ncnn2C1c1cc(OC)ccc1OC (stereo not drawn) do in these assays?
ROMK primary: 1.8; WT yeast gro inh: 10; Cl transport mod: 0.83; Insulin prom up: -1.2; INS promoter inh: -339; L major viab: 100*

How did C=CCN=C1CC(C)(C)CC(=O)/C1=C(\O)CCCN1C(=O)c2ccccc2C1=O do in these assays?
ROMK primary: -0.26; WT yeast gro inh: -12; Cl transport mod: 1.1; Insulin prom up: 0; L major viab: 0

How did N#CCCN/N=C(/Cc1nc2ccccc2[nH]1)c1cccc(Cl)c1 do in these assays?
ROMK primary: 1.4; WT yeast gro inh: 2; Cl transport mod: 0.022; Insulin prom up: 0.51; INS promoter inh: 22; L major viab: 78*

How did OCCC1CN(Cc2ccc3nsnc3c2)CCN1CCc1ccccc1 (stereo not drawn) do in these assays?
ROMK primary: -0.11; WT yeast gro inh: -1; Cl transport mod: 0.47; Insulin prom up: -0.46; L major viab: 84*

What do the screens show for `CN(C)C(=O)c1ccc(NC(=O)CSc2nc3ccccc3[nH]2)cc1`?
ROMK primary: -0.11; WT yeast gro inh: 10; Cl transport mod: 0.27; Insulin prom up: -0.22; INS promoter inh: -45; L major viab: -6

Results for C(=N\NC(=Nc1ccccc1)c1ccccn1)/c1ccccn1 ?
ROMK primary: 0.27; WT yeast gro inh: 2; Cl transport mod: 0.82; Insulin prom up: 0.97; INS promoter inh: -14; L major viab: 48

Results for COc1ccc(S(=O)(=O)N2CCc3ccccc32)cc1NC(C)=O ?
ROMK primary: -0.69; WT yeast gro inh: 11; Cl transport mod: -0.19; Insulin prom up: 0.04; L major viab: 8

What do the screens show for `Cc1cc(C)cc(N(C(=O)c2ccc(Br)o2)C2C=CS(=O)(=O)C2)c1` (stereo not drawn)?
ROMK primary: -0.66; WT yeast gro inh: 15; Cl transport mod: 0.69; Insulin prom up: -0.03; INS promoter inh: -26; L major viab: 4

How did O=C1Nc2ccccc2CCC1Sc1nnc(-c2ccc(Cl)cc2)s1 (stereo not drawn) do in these assays?
WT yeast gro inh: 51; Cl transport mod: 0.64; Insulin prom up: -0.58; INS promoter inh: -143; L major viab: -7

What do the screens show for `C#CCOCCOCCOCCNc1nc(N2CCOCC2)nc(N2CCN(C(=O)[C@H]([C@@H](C)CC)n3cc([C@@H](N)CC(C)C)nn3)CC2)n1`?
WT yeast gro inh: -8; Cl transport mod: -0.8; Insulin prom up: 0.46; L major viab: -3

How did Cc1onc(-c2c(F)cccc2Cl)c1C(=O)ONC(=O)c1ccccc1 do in these assays?
Insulin prom up: -0.36

How did O=C(Nc1ccc(OC(F)F)c(Cl)c1)Nc1ccc2c(c1)OCO2 do in these assays?
WT yeast gro inh: 28; Cl transport mod: 0.67; Insulin prom up: 0.15; INS promoter inh: inactive; L major viab: 5

Results for CCOc1ccc(-c2nc(C#N)c(NCc3ccc4c(c3)OCO4)o2)cc1 ?
WT yeast gro inh: 9; Cl transport mod: -0.3; Insulin prom up: 1.1; L major viab: -3

What do the screens show for `Clc1ccc(CN(Cc2ccccc2)C(c2cccs2)c2nnnn2C2CCCC2)cc1` (stereo not drawn)?
ROMK primary: -0.18; WT yeast gro inh: 0; Cl transport mod: -0.6; Insulin prom up: -1.8; L major viab: 87*

Results for CC(C)(C)n1nnnc1C(c1ccc(C(F)(F)F)cc1)N(Cc1ccc(F)cc1)Cc1ccco1 (stereo not drawn) ?
WT yeast gro inh: 20; Cl transport mod: -1; INS promoter inh: 35; L major viab: 77*

Results for Cc1c(C(=O)Nc2ccc3c(c2)OCCO3)sc2nc(-c3ccccc3)cn12 ?
ROMK primary: -0.74; WT yeast gro inh: 20; Cl transport mod: 0.047; Insulin prom up: -1.8; INS promoter inh: 62; L major viab: 56*

What do the screens show for `Cc1ccccc1NC(=S)N(Cc1cccs1)C1CCCC1`?
ROMK primary: 1.4; WT yeast gro inh: 13; Cl transport mod: 3.6; Insulin prom up: 0.9; L major viab: 20

What do the screens show for `COc1cc(NC(=S)NCc2cccs2)cc(OC)c1`?
ROMK primary: -0.49; WT yeast gro inh: 6; Cl transport mod: 1.3; Insulin prom up: -0.34; INS promoter inh: -36; L major viab: 8

How did COc1ccc(C(C(=O)NC2CCCC2)N(C(=O)c2ccoc2C)c2cc(C)cc(C)c2)cc1 (stereo not drawn) do in these assays?
WT yeast gro inh: 9; Cl transport mod: -0.99; Insulin prom up: -1.2; L major viab: 23

How did Fc1ccccc1CN1CCCN(C(=S)Nc2cccc(Cl)c2)C1 do in these assays?
WT yeast gro inh: 6; Cl transport mod: 0.35; Insulin prom up: -0.85; INS promoter inh: 7; L major viab: 86*

What do the screens show for `CCOC(=O)c1ccc(-n2c(CN3CCN(CCO)CC3)nc3ccc([N+](=O)[O-])cc3c2=O)cc1`?
ROMK primary: -0.37; WT yeast gro inh: -8; Cl transport mod: -0.45; Insulin prom up: 0.1; L major viab: 7

What do the screens show for `Cc1c(C#N)c(NC(=O)CCl)n(Cc2ccc(F)cc2)c1C`?
ROMK primary: 0.08; WT yeast gro inh: -12; Cl transport mod: 0.88; L major viab: 92*

Results for CCCCOc1ccc(CSC2=NCCN2)cc1[N+](=O)[O-] ?
ROMK primary: -2.4; WT yeast gro inh: 22; Cl transport mod: -0.16; Insulin prom up: -0.59; INS promoter inh: 6; L major viab: 95*
